Reference: PubChem BioAssay (NCI)
Compounds without any hit were thinned out: in the full panel of roughly 79,000, 15% have a hit. Values without a mark were called inactive. Calls of active or inactive are those of the source. Rule as the data show it: active = growth inhibition above about 70%; inactive = the rest.

What was measured:
[1] = NCI Yeast Anticancer Drug Screen. Data for the rad50 strain (AID 155);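 also: 0% = growth of vehicle-only cultures of the same strain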; settings: S. cerevisiae rad50 strain growth inhibition, active compounds read high
Method in brief: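 Relative growth inhibition (compound vs vehicle) was measured in yeast with a defined repair-gene alteration.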

[2] = NCI Yeast Anticancer Drug Screen. Data for the mec2-1 strain (AID 157); settings: S. cerevisiae mec2-1 strain, active compounds read high
Method in brief: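 Mutant yeast (mec2-1) grown with compound; growth inhibition relative to vehicle control reported.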

[3] = NCI Yeast Anticancer Drug Screen. Data for the sgs1 mgt1 strain (AID 161);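 also: 0% = growth of cultures given vehicle only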; settings: S. cerevisiae sgs1 mgt1 strain, active compounds read high
Method in brief: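 Growth of a repair-deficient yeast mutant was monitored after compound treatment and expressed as inhibition relative to vehicle-treated cultures.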

[4] = NCI Yeast Anticancer Drug Screen. Data for the cln2 rad14 strain (AID 165);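 also: 0% = growth equal to vehicle treated cultures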; settings: S. cerevisiae cln2 rad14 strain, active compounds read high
Method in brief: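 Readout is yeast growth inhibition versus vehicle-treated controls, using a strain with cln2 and rad14 alterations exposed to compound.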

[5] = NCI Yeast Anticancer Drug Screen. Data for the bub3 strain (AID 167); settings: S. cerevisiae bub3 mutant strain, active compounds read high
Method in brief: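 Screening used yeast with an engineered genetic alteration affecting cell cycle control. Compound-exposed cultures were compared with vehicle cultures, and reduced growth was taken as inhibition.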

[6] = NCI Yeast Anticancer Drug Screen. Data for the mlh1 rad18 strain (AID 175); settings: S. cerevisiae mlh1 rad18 strain growth inhibition, active compounds read high
Method in brief: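 Genetically defined yeast (DNA repair-deficient) exposed to compounds; growth inhibition determined relative to vehicle.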

[7] = at 5.0 µM (retest, dose inferred, filed as 0.5)
[8] = at 50.0 µM (retest, dose inferred, filed as 5.0)

Row | SMILES | growth inhibition [1, 7] [%] | growth inhibition [1, 8] | growth inhibition ([1]; at 50.0 µM) | growth inhibition [2, 7] [%] | growth inhibition [2, 8] | growth inhibition ([2]; at 50.0 µM) | growth inhibition [3, 7] [%] | growth inhibition [3, 8] | growth inhibition ([3]; at 50.0 µM) | growth inhibition [4, 7] [%] | growth inhibition [4, 8] | growth inhibition ([4]; at 50.0 µM) | growth inhibition [5, 7] [%] | growth inhibition [5, 8] | growth inhibition ([5]; at 50.0 µM) | growth inhibition [6, 7] [%] | growth inhibition [6, 8] | growth inhibition ([6]; at 50.0 µM)
1 | CC/C=C(\C)CC(C)O (stereo not given) | -3 | 16% | 64.9% | -4 | 3% | 43.8% | -3 | 18% | 77.6% (active) | 1 | 9% | 59.7% | 1 | -5% | 57% | -3 | 8% | 54.9%
2 | O/N=C1/CCCC/C1=C\c1ccc(Cl)c(Cl)c1 | 5 | 99% (active) | 98.8% (active) | 1 | 99% (active) | 99.3% (active) | 28 | 100% (active) | 99.2% (active) | -6 | 99% (active) | 99.2% (active) | -3 | 99% (active) | 99.3% (active) | 11 | 96% (active) | 99.1% (active)
3 | NCCSC1(O)C(=O)c2ccccc2C1=O | 35 | 92% (active) | 94.4% (active) | 18 | 72% (active) | 65.7% | -4 | 64% | 56.1% | -3 | 46% | 59.3% | -3 | 43% | 48.5% | 0 | 70% (active) | 75.2% (active)
4 | Clc1ccc(CNc2ccc(Br)cc2)cc1 | 0 | 82% (active) | 94.5% (active) | 3 | 93% (active) | 85.5% (active) | 4 | 94% (active) | 95.8% (active) | -9 | 80% (active) | 82.2% (active) | 3 | 86% (active) | 85.2% (active) | -1 | 91% (active) | 87.7% (active)
5 | C=C1CCC[C@@]2(C)CC[C@@H](/C(C)=C\C=C\C(C)(C)O)C[C@H]12 | 0 | 29% | 83.1% (active) | -1 | 32% | 92.8% (active) | 2 | 56% | 92.5% (active) | -5 | 0% | 91.8% (active) | 2 | 28% | 91.7% (active) | -2 | 53% | 88.8% (active)
6 | O=C(Cl)C(c1ccccc1)(c1ccccc1)c1ccccc1 | -3 | 98% (active) | 98.2% (active) | 14 | 97% (active) | 95.1% (active) | -10 | 98% (active) | 97.8% (active) | 18 | 98% (active) | 92% (active) | 10 | 98% (active) | 94.7% (active) | -8 | 99% (active) | 96.3% (active)
7 | O/N=C(/CCc1ccccc1Cl)c1ccccc1 | 3 | 34% | 94% (active) | -5 | 55% | 93.6% (active) | 3 | 75% (active) | 96.3% (active) | -2 | 41% | 90.1% (active) | 6 | 61% | 87.2% (active) | 1 | 80% (active) | 93.3% (active)
8 | COc1cc(/C=C2\CCc3ccccc3C2=O)ccc1O | -18 | 99% (active) | 89.2% (active) | -14 | 100% (active) | 92.2% (active) | -28 | 99% (active) | 88% (active) | 5 | 99% (active) | 90.8% (active) | 24 | 99% (active) | 91.5% (active) | -20 | 99% (active) | 84.3% (active)
9 | NS(=O)(=O)c1ccc(Nc2c3ccccc3nc3c(C(=O)NC(CO)(CO)CO)cccc23)cc1 | -14 | 24% | 18.9% | -11 | -10% | -1% | -5 | -13% | 15.3% | 25 | -10% | 45.5% | -9 | -8% | 12.9% | -14 | 9% | 15.9%
10 | CCN(CC)CCOC(=O)Nc1cc(Cl)cc(Cl)c1 | 50 | 68% | 71% (active) | 37 | 60% | 47.1% | 52 | 87% (active) | 68.5% | 36 | 62% | 58.2% | 47 | 69% | 61.2% | 59 | 86% (active) | 54.8%
